Reference: PubChem BioAssay AID602410 (Johns Hopkins Ion Channel Center, 2012)
Screen size: about 340,000 compounds; about 2,800 (0.82%) were called active.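 The calls were made as follows: active = B-score under library mean minus 4 SD, starting fluorescence ratio at most library mean plus 5 SD; inactive = the rest.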 Shown is part of a subset that was picked to be rich in actives.

molecular target: Potassium channel subfamily K member 3 (Homo sapiens) (UniProt O14649); test: human KCNK3 channel inhibitors, primary screen, CHO cells, FluxOR thallium flux, B-score (AID 602410); conditions: FluxOR fluorescence, at 10 µM; active compounds read low;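 as to B-score: more negative B-score means stronger inhibition of thallium flux through KCNK3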
Sequence (O14649 whole entry, looked up): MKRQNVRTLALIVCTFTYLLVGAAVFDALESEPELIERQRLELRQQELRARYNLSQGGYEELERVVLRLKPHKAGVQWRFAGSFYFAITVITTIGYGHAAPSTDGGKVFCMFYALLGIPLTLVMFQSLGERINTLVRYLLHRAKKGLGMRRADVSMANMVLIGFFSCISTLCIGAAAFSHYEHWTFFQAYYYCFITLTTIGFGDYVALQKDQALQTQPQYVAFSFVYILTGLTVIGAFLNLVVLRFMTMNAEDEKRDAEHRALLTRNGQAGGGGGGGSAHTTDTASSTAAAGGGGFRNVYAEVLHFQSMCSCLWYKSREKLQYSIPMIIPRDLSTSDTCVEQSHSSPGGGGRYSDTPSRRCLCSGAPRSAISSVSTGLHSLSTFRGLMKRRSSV

SMILES | B-score
O=C(c1cccc(S(=O)(=O)Nc2ccccc2Cl)c1)N1CCN(C(=O)c2ccco2)CC1 | inactive
CCOc1ccc(CCNC(=O)COC(=O)c2ccc(F)c(S(=O)(=O)N3CCOCC3)c2)cc1OCC | inactive
Cc1ccc(NC(=S)N2CCCC(c3ccccc3)=N2)cc1 | -8.89 (active)
N/C(=N\OC(=O)CCn1cccc(C(F)(F)F)c1=O)c1ccc(OC(F)(F)F)cc1 | inactive
COc1cc(/C=C(\C#N)c2nc3ccccc3[nH]2)ccc1O | -8.85 (active)
O=C(O)Cc1csc(NC(=O)CSc2nnnn2-c2ccc(O)cc2)n1 | inactive
Cc1cc(C)c(C#N)c(SCc2ccccc2C(=O)O)n1 | inactive
N#Cc1ccc(S(=O)(=O)NCC(=O)OCC(=O)NCCc2ccccc2)cc1 | -11.3 (active)
Cc1c(S(=O)(=O)NC(C)c2ccccc2)c(=O)n(C)c(=O)n1C (stereo unspecified) | inactive
CCC(C)C(=O)Nc1ccccc1N1CCN(c2ccc(F)cc2)CC1 (stereo unspecified) | inactive
CC(C)c1ccccc1OCC(O)CN(CC(O)COc1cccc2ccccc12)C(C)C (stereo unspecified) | -9.21 (active)
O=C(Cc1ccc(S(=O)(=O)N2CCOCC2)s1)NCCOc1ccccc1F | inactive
CN1CCN(CCC(=O)N/N=C/C=C2\N(C)c3ccccc3C2(C)C)CC1 | inactive
CC(=O)c1ccc(NC(=O)C(C)NCc2ccc(Cl)cc2)cc1 (stereo unspecified) | inactive
CC1CCN(S(=O)(=O)c2ccc(NC(=O)C3CC(=O)N(c4ccccc4)C3)cc2)CC1 (stereo unspecified) | inactive
Cc1cccc(NC(=O)c2sc3nc4c(c(-c5ccco5)c3c2N)CCC4)c1 | -11.4 (active)
Cc1cccc(C)c1N1CCN(S(=O)(=O)N2CCOCC2)CC1 | inactive
CC(C)CCNC(=O)C(C)N(C(=O)Cn1nnc(-c2ccc(F)cc2)n1)C1CCCC1 (stereo unspecified) | -9.19 (active)
COc1ccc(F)cc1C(=O)C1CCCN(C(=O)CCc2ccccn2)C1 (stereo unspecified) | inactive
O=C(NCc1cn2ccsc2n1)Nc1cccc(Cl)c1 | inactive
COc1cccc(NC(=O)CN(C)C(=O)/C=C/c2cc(OC)ccc2OC)c1 | inactive
COCCn1c(=O)[nH]c2cc(C(=O)NCc3cccnc3)ccc2c1=O | inactive
C/C(=N\Nc1ccc([N+](=O)[O-])cc1)c1ccc(-n2nncc2C(C)(C)C)cc1 | inactive
CCOC(=O)CNC(=O)CSc1ccc2nnc(-c3cccnc3)n2n1 | inactive
Cc1cccc(-c2c(NC(=O)c3ccco3)oc3ccc(Cl)cc3c2=O)c1 | inactive
O=C(NCCCN1CCOCC1)c1ccc2c(c1)N(Cc1cccc(F)c1)C(=O)c1ccccc1S2 | inactive

SMILES | B-score
COc1ccc(C2NCCCC2c2ccccc2)cc1 (stereo unspecified) | inactive
COc1ccccc1CNC(=O)COc1ccc(C)nc1[N+](=O)[O-] | inactive
CCC(C)(C)NC(=O)/C=C/c1cc(OC)c(OC)c(S(=O)(=O)N2CCc3ccccc32)c1 | inactive
Cc1ccc(Cl)cc1NC(=O)CN1CCN(S(=O)(=O)N2CCOCC2)CC1 | inactive
CC1(C)Cc2ccccc2-c2nnc(-c3cccc(O)c3)n21 | inactive
COc1ccccc1N1CCN(c2nc(C)cc(=O)[nH]2)CC1 | inactive
Cc1cc(NC(=O)Nc2ccc(Cl)cc2)n(-c2ccccc2)n1 | -10.7 (active)
CCN1CCN(C(=O)N[C@@H](C(=O)N[C@@H]2C(=O)N3C(C(=O)O)=C(CSc4nnnn4C)CS[C@H]23)c2ccc(O)cc2)C(=O)C1=O | inactive
CCOC(=O)c1cc2cc(-c3c(C(=O)OCC)oc4cc(O)cc(O)c4c3=O)ccc2o1 | -9.55 (active)
COc1ccccc1C(c1nnnn1C(C)(C)C)N1CCN(Cc2ccccc2)CC1 (stereo unspecified) | -8.94 (active)
CCNC(=O)CC1C(=O)N(c2ccc(OC)cc2)C(=O)N1CCOC (stereo unspecified) | inactive
CCOc1ccc(CN(Cc2ccco2)S(=O)(=O)c2ccc(-n3cnnn3)c(OC)c2)cc1 | inactive
COC(=O)C1=C(C)N(C(C)c2ccccc2)C(=O)/C1=C\c1ccco1 (stereo unspecified) | -9.57 (active)
Cc1ccccc1C(OCC(O)CN1CCCCC1CCO)c1ccccc1 (stereo unspecified) | inactive
CC(=O)c1c(Nc2ccccc2)sc(C(=O)c2ccccc2)c1C | inactive
c1ccc(CCn2nnnc2CN2CCN(C3CCCC3)CC2)cc1 | inactive
O=C(NNC1=C(C(=O)C(F)(F)F)CCC1)c1ccncc1 | inactive
O=C(N/N=C/c1ccoc1)c1ccc(Cl)cc1Cl | inactive
c1ccc2c(NC3C4CC5CC(C4)CC3C5)nc(N3CCOCC3)nc2c1 (stereo unspecified) | -9.5 (active)
COC(=O)c1cc(C)sc1NC(=O)CC1Nc2ccccc2NC1=O (stereo unspecified) | inactive
Cc1ccc(S(=O)(=O)N2C[C@@H]3CCCC[C@@H]3[C@@H](C)[C@H]2c2cn(Cc3ccccc3)c3ccc(F)cc23)cc1 | inactive
C=CCn1cc(Cl)cc(C(=O)Nc2ccccc2)c1=O | inactive
O=C(O)C(CCc1ccccn1)c1ccccc1 (stereo unspecified) | inactive
CC(C)n1c(O)c(N=Nc2ccccn2)c2ccccc21 | inactive
CN(c1ccccc1)S(=O)(=O)c1cccc(NC(=O)Cc2c(F)cccc2Cl)c1 | inactive
Cc1c(C(=O)N2CCCc3ccccc32)sc2nc(-c3ccccc3)cn12 | -9.27 (active)

SMILES | B-score
Cc1ccc(OCC(=O)c2cc(C)n(Cc3ccco3)c2C)c([N+](=O)[O-])n1 | inactive
CC(=O)Nc1ccc(NC(=O)CN2CCCC(C)C2)c(Cl)c1 (stereo unspecified) | inactive
Oc1ccc(/C=N/Nc2nc(-c3ccccc3F)nc3ccccc23)c(O)c1 | -11 (active)
O=C(O)c1ccc(NN=CC2=C(N3CCOCC3)/C(=C/c3ccccc3)CC2)cc1 | -9.13 (active)
N/C(=N\OC(=O)Cc1ccc([N+](=O)[O-])cc1)c1ccccn1 | inactive
C=CCSc1nsc(NC(=O)Nc2cccc(C(C)=O)c2)n1 | -9.78 (active)
CCC1CCCCN1C(=O)Nc1cccc(NC(=O)N2CCCCC2CC)c1 (stereo unspecified) | -10.6 (active)
NC(=O)C1CCN(C(=O)CC2C(=O)NCCN2Cc2cccc(Oc3ccccc3)c2)CC1 (stereo unspecified) | inactive
O=C(CNC(=O)c1ccc(Br)o1)Nc1ccccc1 | inactive
CCc1cc(C(c2ccccc2OC)N2CCOCC2)c(NC(=O)c2ccccc2)s1 (stereo unspecified) | -8.97 (active)
O=C(COC(=O)Cc1ccccc1F)NCCc1ccccc1 | inactive
CCN(C[C@H]1N[C@@](CC)(C(=O)OC)[C@H]2C(=O)N(Cc3ccccc3)C(=O)[C@@H]12)S(=O)(=O)c1ccccc1 | inactive
C=CCN(N=Nc1cccc([N+](=O)[O-])c1)c1cccc([N+](=O)[O-])c1 | -9.23 (active)
CCc1ccc(N2CC(C(=O)N3CCCCCC3)CC2=O)cc1 (stereo unspecified) | inactive
Cc1ccc(C)c(S(=O)(=O)Nc2cccc(-n3cnnn3)c2)c1 | inactive
CONc1nc2nonc2nc1NOC | inactive
COC(=O)CCC(=O)N1CCCC(CO)(Cc2ccccc2)C1 (stereo unspecified) | inactive
CCn1cc(C(=O)NCCCN2CCCCCC2)c(=O)c2cc(S(=O)(=O)N3CCc4ccccc4C3)ccc21 | inactive
CC(C)OCCCNC(=O)c1ccc(C2SCC(=O)N2Cc2ccco2)cc1 (stereo unspecified) | inactive
Cc1noc(C)c1S(=O)(=O)N(CC(=O)Nc1ccc2c(c1)OCCO2)c1ccc(C(C)C)cc1 | inactive
Cc1ccc(F)c(NC(=O)CCc2ccccc2)c1 | inactive
Cc1cccc(N=C2NC(=O)CS2)c1C | inactive
Cc1nc(N2CCOCC2)c2c(C)c(C(=O)Nc3ccc(C(F)(F)F)cc3)sc2n1 | -8.85 (active)
COc1ccc(Cl)cc1NC(=O)CN(C)C(=O)c1cc(-c2cccs2)nn1-c1ccccc1 | inactive
CC1CCc2sc(C(=O)NCC(c3ccco3)N3CCCCC3)cc2C1 (stereo unspecified) | inactive
Cc1cc(C)c(S(=O)(=O)c2ccccc2)c(OC(=O)c2c(F)cccc2Cl)n1 | -14.3 (active)

SMILES | B-score
Cc1nc(CNS(=O)(=O)c2cc([N+](=O)[O-])ccc2C)cs1 | inactive
CCCCCOc1ccc(/C=C/C(=O)NCCc2nc3ccccc3[nH]2)cc1OC | inactive
CCOc1ccc(CN(Cc2ccco2)C(c2cccs2)c2nnnn2C(C)(C)C)cc1 (stereo unspecified) | -10.5 (active)
CN(CC(=O)Nc1ccc(S(=O)(=O)N2CCCC2)cc1)Cc1ccc(Cl)c(Cl)c1 | inactive
O=C(COC(=O)CNS(=O)(=O)c1ccccc1)NC12CC3CC(CC(C3)C1)C2 | inactive
O=S(=O)(Nc1ccc(O)c2ccccc12)c1ccc(OC(F)(F)F)cc1 | inactive
COc1ccc(N2CCN(C(=O)CNC(=O)c3ccc(Br)o3)CC2)cc1 | inactive
CCn1c(SCC(=O)NC2CCCC2)nnc1-c1ccoc1C | inactive
Cc1nc2cccnc2nc1C | inactive
C=CCNC(=O)c1ccccc1NC(=O)c1ccc(Cl)c(S(=O)(=O)Nc2cccc(C)c2C)c1 | inactive
CCN(CC(=O)Nc1cc(Cl)ccc1C)C(=O)Cn1c(=O)cnc2ccccc21 | inactive
O=C1c2ccccc2C(O)N1Cc1ccccc1Cl (stereo unspecified) | inactive
CN(C)CCN(C(=O)C1=COCCO1)c1nc2ccc(Cl)cc2s1 | inactive
NS(=O)(=O)c1ccc(N2C(=O)C3C4CC(C(Br)C4Br)C3C2=O)cc1 (stereo unspecified) | inactive
Cc1ccc(SCC(=O)Nc2ccc3c(c2)OCCO3)cc1 | inactive
O=C(NC1=CC(=O)c2ccccc2C1=O)c1ccccc1 | inactive
O=C(NC(=S)N1CCCCC1c1cccnc1)c1ccccc1 (stereo unspecified) | inactive
COc1ccc(C(CCNCc2ccccc2F)c2ccc(F)cc2)cc1 (stereo unspecified) | inactive
CCn1cc(C(=O)N2CCN(Cc3ccc4c(c3)OCO4)CC2)c2cc(OC)c(OC)cc2c1=O | inactive
CCCCCCC(O)(CCN1CCCCC1)c1ccccc1 (stereo unspecified) | inactive
COc1cc(NC(=O)c2cccs2)ccc1NC(=O)c1ccccc1Cl | inactive
Cc1cccc(N(C(=O)Cc2cccs2)C(C(=O)NC2CCCC2)c2ccsc2)c1 (stereo unspecified) | inactive
COCc1cc(C(C)=O)ccc1OC | inactive
